Source: PubChem BioAssay
PrP 5UTR inh = inhibition of PrP 5' UTR reporter expression; cell-based PrP 5' UTR mRNA reporter, plate reader; inhibition, % (concentration not given with the values); 0.35% of 340,000 active; AID 488862; in the data active means inhibition above about 52%; further: 0 = median of the neutral control wells
PrPC surface inh = reduces human prion protein on the cell surface. P04156. cell surface PrPC, TR-FRET read-out. 0.43% of 370,000 active. inhibition, % at 13.8 µM; in the data active means inhibition above about 24%; further: 0% = median of the test wells and 100% = reference compound wells
SARS 3CLpro inh = SARS-CoV 3CLpro protease inhibition; recombinant SARS-CoV 3CLpro, quenched FRET peptide cleavage; inhibition, % at 6 µM; 0.14% of 290,000 active; in the data active means inhibition above about 12%
SSB-PriA inh = inhibitors of Klebsiella pneumoniae PriA binding to SSB C-terminal tail; inhibition, % at 33 µM; 0.6% of 430,000 active; AID 1272365; AlphaScreen SSBct-PriA binding, biotinylated peptide; in the data active means inhibition mostly above about 37%, no sharp cut-off; inactive means mostly below about 20%;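 further: plate controls were negative control peptide for no effect and reference peptide for full effect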
BJeLR lethal = kills HRASV12-expressing BJeLR cells; BJeLR (HRASV12) viability, CellTiter-Glo ATP luminescence, 48 h; inhibition, % (test concentration not listed); 0.17% of 300,000 active; AID 1554; in the data active means inhibition above about 50%
* = called active by the depositor; x = no result shown; ! = not active in a repeat. Only some compounds are listed: those with a hit (about 1.2% of all), similar ones and a draw of the others.

SMILES	PrP 5UTR inh	PrPC surface inh	SARS 3CLpro inh	SSB-PriA inh	BJeLR lethal
C=CCn1c(-c2ccc(OC)cc2)cnc1SCC(=O)Nc1cccc(Cl)c1	x	x	x	39*	x
Clc1cccc(CSc2nccn2-c2ccccc2)c1	-33	-1	7	53*	-4
COc1cccc2nc3cc(C)c(C)cc3nc12	1	-24	-14	3	58*
CC(C)c1ccc(C2C3=C(COC3=O)Nc3cc4c(cc32)OCO4)cc1 (stereo not given)	51	17	-5	6	58*
COc1ccc2nc(C)cc(N/N=C/c3ccc(F)cc3)c2c1	15	-8	-23	x	93*
O=C(NCC#CCN1CCc2ccccc2C1)c1cc(-c2ccccc2)on1	x	x	x	8	x
CCOc1ccc(NC(=O)Cn2nc(S(=O)(=O)c3ccc(OC)cc3)ccc2=O)cc1	x	x	x	-7	x
CC(C)(C)OC(=O)N1CCN(CCC#N)CC1	x	x	x	15	x
COCCCNC(=O)c1ccc2c3c(onc13)-c1ccccc1C2=O	-69	x	8	29	51*
CCN1C(=O)C2(C(C(=O)c3ccc(C)o3)=C(O)C(=O)N2CCCN2CCOCC2)c2ccccc21 (stereo not given)	-22	-7	5	1	-4
Cc1cc(Cl)n2c(nc3cc(F)c(F)cc32)c1C#N	2	-8	3	-4	128*
Cc1cc(C)cc(OCCNC(=O)C(C)Oc2ccc(Cl)cc2Cl)c1 (stereo not given)	x	x	x	-21	x
Cc1cc(C(=O)Nc2nc(-c3ccc4c(c3)OCO4)cs2)on1	x	x	x	-1	x
NNc1ncnc2c1cnn2-c1ccccc1	2	3	-4	64*	10
CCCCCc1cc(=O)oc2c(C(CCN3CCCCC3)c3ccc4c(c3)OCO4)c(OC)cc(OC)c12 (stereo not given)	0	-8	x	42*	3
CSc1nc(N)c(NC(=O)c2ccc(F)c(F)c2)c(=O)[nH]1	x	x	x	9	x
COc1coc(C(=O)NC(C)CCc2ccccc2)cc1=O (stereo not given)	x	x	x	-6	x
COc1ccc(NS(=O)(=O)c2nnc(NC(=O)c3ccccc3F)s2)cc1	-14	-2	3	100*	8
Cc1cc(=O)[nH]c(NN=Cc2c(C)nn(-c3ccccc3)c2C)n1	x	x	x	-1	x
COC(=O)c1ccc(-n2c(C)cc(C(=O)CSc3ccc(NC(C)=O)cc3)c2C)cc1	-5	9	2	19	1
O=C(NCCn1ncc2c(=O)n(Cc3cccc(C(F)(F)F)c3)cnc21)C1(c2ccc(Cl)cc2)CCCC1	x	x	x	0	x
CCOC(=O)CC(=O)CSc1ccc2nnc(-c3ccccn3)n2n1	x	x	x	64	x
COc1ccc(-c2csc3nc[nH]c(=O)c23)cc1OC	x	-9	1	0	-6
COc1ccccc1-c1nc(C#N)c(N2CCc3ccccc3C2)o1	-2	1	1	56*	-5
Cc1ccc(C(=O)NN=Cc2ccc(OC(=O)c3ccccc3Cl)cc2)cn1	x	x	x	-4	x
SMILES	PrP 5UTR inh	PrPC surface inh	SARS 3CLpro inh	SSB-PriA inh	BJeLR lethal
COc1cc(C=NNC(=O)C(N)=O)ccc1OC(=O)c1cccs1	x	x	x	-10	x
O=C(Cn1[nH]c(=O)ccc1=O)Nc1nc(-c2ccccn2)cs1	x	x	x	97*	x
Cc1ccccc1OCC(O)=C(C#N)c1nc2ccccc2[nH]1	x	x	x	0	x
Oc1cccnc1N=Cc1c(O)ccc2ccccc12	x	x	x	58*	x
CCC(=O)Nc1ccc(NC(=O)c2ccco2)cc1	-60	-4	1	2	-2
O=C(CSc1ccc(-c2ccccn2)nn1)NCc1ccccc1	-19	1	4	50*!	-40
COc1ccc(-c2csc(/C(C#N)=C3\C=CC=CN3C)n2)cc1	x	x	x	142*	x
Cn1nc(-c2ccccc2NS(=O)(=O)c2ccccc2)ccc1=O	x	x	x	-15	x
CN1CCN(c2cc(-c3cc(O)c4ncccc4c3)ccn2)CC1	4	-17	x	67*	x
Cc1ccc(C)c(NC(=O)CSc2ncccn2)c1	x	x	x	-7	x
O=C(CCC(=O)c1ccc(Cl)cc1)Nc1ccccc1Cc1nc(-c2ccco2)no1	x	x	x	3	x
CC(C)CNC(=O)Cc1csc(Nc2cccc(C(F)(F)F)c2)n1	x	x	x	-3	x
Cc1cc(C)cc(-n2ccnc2SCC(=O)Nc2cccc(Cl)c2)c1	x	x	x	47*	x
C#CCN(C)Cc1ccc(O)c2ncccc12	x	x	x	110*	x
CC(C)C(=O)N1N=C(c2ccc3c(c2)OCO3)C[C@H]1c1ccc2nccnc2c1	x	x	x	-6	x
Cc1ccc(-n2ncc3c(N4CCCC4)ncnc32)c(C)c1	-32	-6	0	-5	2
CCOc1ccc2nc(N(CCN(C)C)C(=O)c3ccc4c(c3)CCCC4)sc2c1	-6	x	0	55*!	3
Cc1cc(C(=O)Nc2c(C(N)=O)oc3ccccc23)n(C)n1	x	x	x	0	x
Cc1cc(C)cc(N=c2c([N+](=O)[O-])nn(-c3ccc(Cl)cc3)n2O)c1	-22	-3	2	51*	8
Cc1ccc2sc(N(CCN(C)C)C(=O)c3ccc4ccccc4c3)nc2c1C	-13	-6	5	45*!	-4
COc1ccc(Cl)cc1C(=O)N1CC(n2cc(COc3ccccc3)nn2)C1	x	x	x	-17	x
CC(C)(C)c1csc(NC(=O)c2ccc(N3CCOCC3)c([N+](=O)[O-])c2)n1	x	x	x	39*	x
Nc1nccc(-c2ccccn2)n1	x	x	x	47	x
Cc1ccccc1OCC(=O)OCC(=O)c1ccc(OC(=O)c2ccccc2)cc1	7	-3	1	67*	-6
CCOc1ccc(-c2cc3c(SCC(=O)OC(C)C)nccn3n2)cc1Cl	x	x	x	-12	x
SMILES	PrP 5UTR inh	PrPC surface inh	SARS 3CLpro inh	SSB-PriA inh	BJeLR lethal
CCOC(=O)c1[nH]c2ccccc2c1NC(=O)c1ccc2c(c1)OCO2	9	2	-3	97*	-4
O=C(CC1Nc2ccccc2NC1=O)Nc1ccccc1SC(F)(F)F (stereo not given)	x	x	x	-12	x
COc1cc(O)c(C(CCN2CCN(c3ccccc3)CC2)c2ccc3c(c2)OCO3)c(OC)c1 (stereo not given)	-38	-5	x	42*	-5
Cc1cc(C(=O)Nc2nc(-c3ccccn3)cs2)c(C)o1	x	x	x	82*	x
CN1CCN(c2oc(COc3ccc(-c4ccccc4)cc3)nc2C#N)CC1	-6	0	4	60*	15
Cc1cccc(NCc2ccc(O)c3ncccc23)c1C	-17	-2	-5	60*	-1
CC(=O)OCC1OC(OC2C[C@]3(C)C(CC(O)C4C(C(C)(CCC=C(C)C)OC5OC(CO)C(O)C(O)C5O)CC[C@]43C)[C@@]3(C)CCC(O)C(C)(C)C23)C(O[C@@H]2OC(C)C(O)C(O)C2O)C(O)C1O (stereo not given in full)	x	x	x	-4	x
O=C(CCCS(=O)(=O)c1ccc(Cl)cc1)Nc1nc(-c2ccccn2)cs1	x	x	x	33*	x
O=[N+]([O-])c1ccc(NCCCN2CCOCC2)c2ncccc12	-29	-14	-1	-2	3
Cc1ccc(CNC(=O)Cn2c(C)cc3nc4sc(C)nn4c(=O)c32)cc1	x	x	x	-8	x
N#Cc1nccnc1N1CCC(CNC(=O)COc2ccccc2F)CC1	x	x	x	-17	x
CCN(CC)c1ccc(/C=N/NC(=O)c2ccc3nc[nH]c3c2)c(O)c1	11	x	-1	x	53*
O=C(Nc1ccc(F)cc1)c1ccc(C(=O)N2CCOCC2)cc1	-14	-4	x	-8	8
